Among all 5,500 compounds or so, about 2,000 (36%) were called active. Another 18% or so got no clear call; they are omitted. Some of the results follow. Unmarked numbers belong to inactive results. Rule as the data show it: active = normalized growth mostly below about 0.91 (no sharp cut-off); inconclusive = no clear call, values can overlap the other calls; inactive = mostly above about 0.92.
Experiment: chemical genetic growth profiling, strain panel (AID 1159580);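 also: tested at 20 µM; growth read once vehicle control cultures reached saturation at 30 °C; 1 = growth at the plate median or of vehicle wells; lower values mean less growth of the strain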
Conditions: S. cerevisiae deletion strains, growth OD

With O=C1c2cccc(O)c2C(=O)c2c(O)cccc21 the normalized growth (locus YJR043C, strain POL32, stronger effect = lower value) was 0.767 (active), the normalized growth (locus YJR066W, strain TOR1, stronger effect = lower value) was 0.796 (active) and the normalized growth (locus YKL009W, strain mrt4, stronger effect = lower value) was 0.844 (active). For the same compound, the normalized growth (locus YKL068W, stronger effect = lower value) was 0.967, the normalized growth (locus YKL085W, strain MDH1 (second series), stronger effect = lower value) was 0.944 and the normalized growth (locus YKL085W, strain MDH1, stronger effect = lower value) was 0.944. For the same compound, the normalized growth (locus YKL160W, strain elf1, stronger effect = lower value) was 0.835 (active), the normalized growth (locus YKL190W, strain CNB1, stronger effect = lower value) was 0.697 (active) and the normalized growth (locus YKR001C, strain vps1, stronger effect = lower value) was 0.405 (active). It also gave a normalized growth (locus YKR026C, strain gcn3, stronger effect = lower value) of 0.97, a normalized growth (locus YKR091W, strain srl3, stronger effect = lower value) of 0.97 and a normalized growth (locus YLL001W, strain dnm1, stronger effect = lower value) of 0.903. For the same compound, the normalized growth (locus YLL026W, stronger effect = lower value) was 0.941, the normalized growth (locus YLL041C, strain sdh2, stronger effect = lower value) was 0.953 and the normalized growth (locus YLR027C, strain aat2, stronger effect = lower value) was 0.878 (active). The normalized growth (locus YLR039C, strain RIC1, stronger effect = lower value) was 0.178 (active), the normalized growth (locus YLR058C, strain SHM2, stronger effect = lower value) was 0.684 (active) and the normalized growth (locus YLR102C, strain apc9, stronger effect = lower value) was 0.961. The normalized growth (locus YLR113W, strain HOG1, stronger effect = lower value) was 1, the normalized growth (locus YLR221C, strain rsa3, stronger effect = lower value) was 0.856 (active) and the normalized growth (locus YLR258W, strain gsy2, stronger effect = lower value) was 0.909 (active). For the same compound, the normalized growth (locus YLR262C, strain YPT6 (second series), stronger effect = lower value) was 0.406 (active), the normalized growth (locus YLR262C, strain YPT6, stronger effect = lower value) was 0.24 (active) and the normalized growth (locus YLR268W, strain sec22, stronger effect = lower value) was 0.606 (active). For the same compound, the normalized growth (locus YLR320W, strain mms22, stronger effect = lower value) was 0.435 (active), the normalized growth (locus YLR330W, strain CHS5, stronger effect = lower value) was 0.688 (active) and the normalized growth (locus YLR342W, strain FKS1 (second series), stronger effect = lower value) was 0.923. For the same compound, the normalized growth (locus YLR342W, strain FKS1, stronger effect = lower value) was 0.975, the normalized growth (locus YLR357W, strain rsc2, stronger effect = lower value) was 0.995 and the normalized growth (locus YLR371W, strain rom2, stronger effect = lower value) was 0.789 (active). The normalized growth (locus YLR384C, strain iki3, stronger effect = lower value) was 0.936, the normalized growth (locus YLR418C, strain cdc73, stronger effect = lower value) was 0.401 (active) and the normalized growth (locus YML016C, strain PPZ1, stronger effect = lower value) was 0.82 (active). The normalized growth (locus YML032C, strain rad52, stronger effect = lower value) was 0.291 (active), the normalized growth (locus YML120C, strain ndi1, stronger effect = lower value) was 0.866 (active) and the normalized growth (locus YML124C, strain tub3, stronger effect = lower value) was 0.802 (active). For the same compound, the normalized growth (locus YMR058W, strain fet3, stronger effect = lower value) was 0.747 (active), the normalized growth (locus YMR078C, strain ctf18, stronger effect = lower value) was 0.841 (active) and the normalized growth (locus YMR125W, strain sto1, stronger effect = lower value) was 0.959. For the same compound, the normalized growth (locus YMR129W, stronger effect = lower value) was 0.972, the normalized growth (locus YMR205C, strain PFK2, stronger effect = lower value) was 0.96 and the normalized growth (locus YMR223W, strain ubp8, stronger effect = lower value) was 0.668 (active). The normalized growth (locus YMR231W, strain pep5, stronger effect = lower value) was 0.882 (active), the normalized growth (locus YMR263W, strain SAP30, stronger effect = lower value) was 0.756 (active) and the normalized growth (locus YMR307W, strain GAS1, stronger effect = lower value) was 0.677. For the same compound, the normalized growth (locus YNL067W, strain RPL9B, stronger effect = lower value) was 0.699 (active), the normalized growth (locus YNL071W, strain lat1, stronger effect = lower value) was 0.831 (active) and the normalized growth (locus YNL128W, strain TEP1, stronger effect = lower value) was 0.638 (active). The normalized growth (locus YNL153C, strain GIM3, stronger effect = lower value) was 0.568 (active), the normalized growth (locus YNL183C, strain NPR1, stronger effect = lower value) was 0.836 and the normalized growth (locus YNL209W, strain ssb2, stronger effect = lower value) was 0.879 (active). For the same compound, the normalized growth (locus YNL233W, strain BNI4, stronger effect = lower value) was 0.729 (active), the normalized growth (locus YNL248C, strain rpa49, stronger effect = lower value) was 0.55 (active) and the normalized growth (locus YNL250W, strain rad50, stronger effect = lower value) was 0.463 (active). For the same compound, the normalized growth (locus YNL271C, strain bni1, stronger effect = lower value) was 0.847 (active), the normalized growth (locus YNL298W, strain CLA4, stronger effect = lower value) was 0.823 (active) and the normalized growth (locus YNL307C, strain MCK1, stronger effect = lower value) was 0.669 (active). The normalized growth (locus YNL322C, strain KRE1 (second series), stronger effect = lower value) was 0.965, the normalized growth (locus YNL322C, strain KRE1, stronger effect = lower value) was 0.803 (active) and the normalized growth (locus YNR049C, strain mso1, stronger effect = lower value) was 0.942. The normalized growth (locus YNR052C, strain pop2, stronger effect = lower value) was 0.59 (active), the normalized growth (locus YOL012C, strain htz1) was 0.695 and the normalized growth (locus YOL147C, strain pex11, stronger effect = lower value) was 0.749 (active). The normalized growth (locus YOR001W, strain rrp6, stronger effect = lower value) was 0.855 (active), the normalized growth (locus YOR061W, strain CKA2, stronger effect = lower value) was 0.847 (active) and the normalized growth (locus YOR069W, strain VPS5, stronger effect = lower value) was 0.79 (active). The normalized growth (locus YOR070C, strain gyp1, stronger effect = lower value) was 0.874 (active), the normalized growth (locus YOR080W, strain dia2, stronger effect = lower value) was 0.948 and the normalized growth (locus YOR083W, strain WHI5, stronger effect = lower value) was 0.793 (active). For the same compound, the normalized growth (locus YOR106W, strain vam3, stronger effect = lower value) was 0.577 (active), the normalized growth (locus YOR136W, strain idh2, stronger effect = lower value) was 0.845 (active) and the normalized growth (locus YOR144C, strain elg1, stronger effect = lower value) was 0.886 (active). For the same compound, the normalized growth (locus YOR184W, strain ser1, stronger effect = lower value) was 0.375 (active), the normalized growth (locus YOR231W, strain MKK1, stronger effect = lower value) was 0.895 and the normalized growth (locus YOR265W, strain rbl2, stronger effect = lower value) was 0.935. For the same compound, the normalized growth (locus YOR270C, strain vph1, stronger effect = lower value) was 0.364 (active), the normalized growth (locus YOR290C, strain snf2, stronger effect = lower value) was 0.796 (active) and the normalized growth (locus YOR316C, strain cot1, stronger effect = lower value) was 0.941. For the same compound, the normalized growth (locus YPL051W, strain arl3, stronger effect = lower value) was 0.737 (active), the normalized growth (locus YPL078C, strain atp4, stronger effect = lower value) was 0.897 and the normalized growth (locus YPL106C, strain sse1, stronger effect = lower value) was 0.705 (active). For the same compound, the normalized growth (locus YPL240C, strain hsp82, stronger effect = lower value) was 0.909 (active), the normalized growth (locus YPL241C, strain CIN2, stronger effect = lower value) was 0.847 (active) and the normalized growth (locus YPL256C, strain CLN2, stronger effect = lower value) was 0.996. For the same compound, the normalized growth (locus YPR119W, strain clb2, stronger effect = lower value) was 0.931, the normalized growth (locus YPR141C, strain kar3, stronger effect = lower value) was 0.966 and the normalized growth (locus YPR163C, strain tif3, stronger effect = lower value) was 0.775 (active). The normalized growth (locus YPR167C, strain met16, stronger effect = lower value) was 0.851 (active) and the normalized growth (strain wtn01, stronger effect = lower value) was 0.752 (active).

From PubChem BioAssay AID1159580 (chemical genetic matrix, 2015)
